In the supplement of paper PMC10338343:
± gives the standard deviation. Over roughly 8,200 sequences, “pre-steady-state target cleavage rate” has its median near 0.024; the highest 2% begin near 1.3. For the sample, the highest values were picked, then their nearest neighbours and some sequences at random.

System: MIWI (PIWIL1) piRISC loaded with L1MC piRNA (30 nt)
Assay: pre-steady-state target cleavage rate (min^-1); MIWI and MILI are mouse PIWI proteins and EfPiwi is from a freshwater sponge; tags in brackets are library labels; higher = faster piRNA-guided slicing of the target
Settings: guide: L1MC piRNA 5'p-UAACUAAAUACUAUGCAAGCUGUAGGUCCU
Procedure, shortened: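 In this Cleave-'n-Seq assay, uncleaved targets were sequenced and normalised to depth and to weakly complementary targets. They came from a transcribed, DNA-blocked target RNA library […] mixed with 1 nM active affinity-purified piRISC carrying one synthetic guide, with or without 500 nM GTSF1 partner protein, in HEPES–potassium acetate buffer at 33 °C for 0–8 or 0–960 min. After three trials were pooled and k3 was capped at 0.0001 min^-1, the pre-steady-state cleavage rate was obtained from a burst-and-steady-state fit.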

[1] = auxiliary factor: 500 nM mouse GTSF1
[2] = auxiliary factor: none (no GTSF1)
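Note: 1 nM active piRISC with 0.1 nM target library at 33 °C single turnover.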

Row | Sequence | pre-steady-state target cleavage rate [1] | pre-steady-state target cleavage rate [2]
1 | UCCUGGUUCAGCUUGCAUUGUAUUUAGUUA | 0.61 ± 0.028 | 0.0343 ± 0.01
2 | UCGACCUACUGCUUGCAUAGUAUUUAGAUA | 0.273 ± 0.023 | 0.0197 ± 0.0035
3 | UCCUGGAUGAGCUUGCAUAGUAAUUAGAUA | 0.136 ± 0.034 | 0.00679 ± 0.0036
4 | UCCUGGAUGUGCUUGCAAAGUUUUUAGUUA | 0.00751 ± 0.0037 | 0.00575 ± 0.002
5 | AGGACCUACAGCUUGCAUAGUAUUUUCUUA | 0.33 ± 0.049 | 0.03 ± 0.0093
6 | UCCUCCUACAGCUUGCAUAGUAAUUAGAUA | 0.297 ± 0.047 | 0.00556 ± 0.0028
7 | UCCUGGUACAGCUUGCAUAGUAUUUUGAUA | 0.166 ± 0.031 | 0.00994 ± 0.0034
8 | UCCUCGUACAGCUUGCUUAGUAUUUAGUUA | 1.51 ± 0.069 | 0.0419 ± 0.0089
9 | UGGACCUACAGCUAGGAUAGUAUUUAGUUA | 1.39 ± 0.068 | 0.00938 ± 0.0019
10 | AGGUCCUACAGCAUGCAUAGUAUUUAGUUA | 1.33 ± 0.062 | 0.107 ± 0.026
11 | AGGACCUACAGCUUGCAUAGUAUAUAGUUA | 0.884 ± 0.066 | 0.0667 ± 0.017
12 | AGGACCUACAGCUUGGAUAGUAUUUUGUUA | 1.05 ± 0.077 | 0.0416 ± 0.0083
13 | UCCUGGAUGAGCUUGCAUGGUAUUUAGUUA | 0.743 ± 0.043 | 0.0817 ± 0.02
14 | UCGACCUACAGCUUGCGAUAGUAUUUAGUUA | 0.0797 ± 0.02 | 
15 | UCCUGGAUGUGCUUGCAUUGUAUUUAGUAA | 0.0234 ± 0.0059 | 0.00578 ± 0.0023
16 | UCCUGCUACAGCCUGCAUAGUAUUUAGUUA | 0.976 ± 0.05 | 0.0598 ± 0.011
17 | AGGACCAUACAGCUUGCAUAGUAUUUAGUUA | 1.06 ± 0.051 | 0.0829 ± 0.013
18 | AGGAGCUACAGCUUGCAUAGUAUUAAGUUA | 0.783 ± 0.065 | 0.0457 ± 0.0092
19 | AGGAGCUACAGGUUGCAUAGUAUUUAGUUA | 1.17 ± 0.075 | 0.0502 ± 0.0084
20 | UCCUGGAACAGCUUGCAUAGUAUUAUCUUA | 0.141 ± 0.028 | 0.00408 ± 0.0029
21 | UCGCACCUACAGCUUGCAUAGUAUUUAGUUA | 1.06 ± 0.13 | 0.0648 ± 0.015

Row | Sequence | pre-steady-state target cleavage rate [1] | pre-steady-state target cleavage rate [2]
22 | UCCUCCUCAGCUUGCAUAGUAUUUAGUUA | 1.05 ± 0.027 | 0.0482 ± 0.009
23 | UCCUGGAUGAGCUUGCUAUGUAUUUAGUUA | 0.00494 ± 0.0027 | 0.00308 ± 0.0029
24 | UGGACCUACAGCUUGCGUAGUAUUUAGUUA | 1.79 ± 0.11 | 0.0538 ± 0.01
25 | UCCUGCUACAGCUUGCAUAGUAUUUAGUUG [g2:g25:cont:t1G] | 0.229 ± 0.019 | 0.0367 ± 0.0072
26 | AGGUGGUACAGCUUGCAUAGUAUUUAGUUA | 1.36 ± 0.057 | 0.0811 ± 0.015
27 | UCCUGGAACAGCUUGCAUAGUAUCUUAGUUA | 0.777 ± 0.046 | 0.0258 ± 0.0072
28 | UCCUGGAUGUCGAACGUAACUAUUUACUUA | < 0.0001 | 
29 | AGGACCAACAGCUUCCAUAGUAUUUAGUUA | 0.0962 ± 0.019 | 0.00538 ± 0.0017
30 | AGGACGUACAGCUUGCAAAGUAUUUAGUUA | 1.11 ± 0.057 | 0.0396 ± 0.0083
31 | UCCUGCUUCAGCUUGCAUAGUAAUUAGUUA | 0.823 ± 0.043 | 0.0173 ± 0.0042
32 | UGGACACUACAGCUUGCAUAGUAUUUAGUUA | 1.04 ± 0.063 | 0.0643 ± 0.0081
33 | UGCACCAACAGCUUGCAUAGUAUUUAGUUA | 1.23 ± 0.056 | 0.0613 ± 0.0098
34 | UCCACCUAGUGCUUGCAUAGUAUUUUCAAA | 0.0568 ± 0.012 | 
35 | UCCUGGAAGAGCUUGCUUAGUAUUUAGUUA | 0.761 ± 0.051 | 0.0227 ± 0.0089
36 | UCCUGGUUGUGCUUGCAUAGUAUUUAGUAA | 0.2 ± 0.022 | 0.0175 ± 0.0053
37 | UCCUGGAACAGCGUUGCAUAGUAUUUAGUUA | 0.939 ± 0.055 | 0.0303 ± 0.0056
38 | UCGACCUACAGCUUGCAUAGUAUUAACAAA | 0.401 ± 0.044 | 
39 | UCGACCAACUGCUUGCAUAGUAUUUAGUUA | 1.43 ± 0.041 | 0.0724 ± 0.012
40 | UCCUGGAACAGCUUGCAUAGUAAUUACAAA | 0.129 ± 0.038 | 
41 | UCGACCUACAGCUUGCAUAGUAUUUAGUUA [g2:g28:cont:t1A] | 1.56 ± 0.056 | 0.0936 ± 0.017
42 | UCCUGGAAGUCCUUGCAUAGUAUUUAGUUA | 0.175 ± 0.02 | 0.0104 ± 0.0031

Row | Sequence | pre-steady-state target cleavage rate [1] | pre-steady-state target cleavage rate [2]
43 | UCCACCUAGUCCUUGCAUAGUAUUUAGUAA | 0.142 ± 0.021 | 0.00921 ± 0.0015
44 | UCCUGCUACAGCUUGCAUAGUAUUUUCAUA | 0.295 ± 0.055 | 
45 | UCCUGGAUCACCAUGCAUAGUAUUUAGUUA | 0.0303 ± 0.0068 | 
46 | UCCUCCAACAGCUUGGAUAGUAUUUAGUUA | 1.3 ± 0.053 | 0.0527 ± 0.0092
47 | UCCACCUACACCUUGCAUAGUAUUUACAAA | 0.309 ± 0.053 | 0.00355 ± 0.0022
48 | UCCUCCUACAGCUUGCAUAGUAUUUAGUUC [g2:g26:cont:t1C] | 1.09 ± 0.039 | 0.0511 ± 0.011
49 | UGGACCGUACAGCUUGCAUAGUAUUUAGUUA | 1.24 ± 0.06 | 0.064 ± 0.0096
50 | UCGGCCUACAGCUUGCAUAGUAUUUAGUUA | 1.21 ± 0.05 | 0.0767 ± 0.015
51 | UCCACCUACAGCUCUGCAUAGUAUUUAGUUA | 0.862 ± 0.063 | 0.0214 ± 0.0048
52 | UCCUGGUACAGCUUGCAUAGUAUUUAGCUA | 0.00692 ± 0.0039 | 
53 | UCCUGCUACAGCUUGGUUAGUAUUUUCAAA | 0.00524 ± 0.0039 | 
54 | UCAACCUACAGCUUGCAUAGUAUUUAGUUA | 1.43 ± 0.04 | 0.0646 ± 0.011
55 | UGGACGUACAGCUUGCAUAGUAUUUUGUUA | 0.75 ± 0.055 | 0.052 ± 0.009
56 | UCGACGUACAGCUUGCAAAGUAUUUAGUUA | 1.26 ± 0.043 | 0.0364 ± 0.0077
57 | UCCACCUACAGCUUGGAUAGUAUUUAGUUA | 1.44 ± 0.056 | 0.0469 ± 0.0082
58 | UGCACCUUCAGCUUGCAUAGUAUUUAGUUA | 1.08 ± 0.091 | 0.0562 ± 0.011
59 | UGGACCUACAGACUUGCAUAGUAUUUAGUUA | 1.13 ± 0.1 | 0.0446 ± 0.0075
60 | AGAACCUACAGCUUGCAUAGUAUUUAGUUA | 1.43 ± 0.047 | 0.0851 ± 0.013
61 | UCCUGGAUGAGCUUGCAAAGUAUUAAGUUA | 0.331 ± 0.035 | 0.00974 ± 0.0037
